Drawing on ChEMBL document CHEMBL1157539, “Thousands of chemical starting points for antimalarial lead identification” (Nature, 2010), this text covers Inhibition for 40 molecules.

In general, Inhibition refers to the drop in the measured response relative to a control, in per cent.

“And” between values parts separate entries of the source, which are not always exact repeats. Identical values can stand only once.

This assay concerns Plasmodium falciparum. Description: GSK_TCMDC: Inhibition of Plasmodium falciparum 3D7 in whole red blood cells, using parasite LDH activity as an index of growth. Test compounds present at 2uM. The class given is functional.
`CCCc1cc2c3c(N)nc(N)nc3ccc2n1C(CC)CC`: the Inhibition was 100%.
The result for `Clc1cccc(Nc2ccc3c(N4CCCCC4)ncnc3n2)c1` reads 97%.
Under `CC(C)(C)c1ccc(NC(=O)c2ccc(CN3CCCN(Cc4cccc(Cl)c4)CC3)cc2)cc1.O=C(O)C(F)(F)F` stands 96%; under `CC[C@H]1CN2CCc3cc(OC)c(OC)cc3[C@@H]2C[C@@H]1C[C@H]1NCCc2cc(OC)c(OC)cc21` [EMETINE], 100%; under `Nc1ccc(Oc2ccc(Cc3cnc(N)nc3N)cc2)cc1`, 86%.
The result for `O=C1OC(c2cc3ccccc3n2S(=O)(=O)c2ccccc2)(c2cc3ccccc3n2S(=O)(=O)c2ccccc2)c2ccccc21` reads 95%; that for `CNc1ccc(CNCc2cccc(-c3ccc(-c4nc5ccccc5[nH]4)cc3)c2)cc1.O=C(O)C(F)(F)F`, 100%.
Turning to `Cc1cc(-c2cccc(CNC3CCCC3)c2)ccc1S(=O)(=O)NCCN1CCCC1.O=C(O)C(F)(F)F`, the Inhibition was determined as 81%.
Take `CCN1CCC(NCc2ccc(-c3ccc(Cl)s3)cc2)CC1`: the Inhibition was found to be 96%.
Under `O=C(/C=C/c1ccc(Cl)c(Cl)c1)NCCCCCN1CC[C@H](NC(=O)c2sc3ccccc3c2Cl)C1` stands 97%.
The result for `CCCCCCn1c(Sc2ccc(C#N)c([N+](=O)[O-])c2)nnc1-c1ccc(N(C)C)cc1` reads 92%; that for `Cc1ccc2c(O)c([N+](=O)[O-])c(O)nc2c1`, 98%.
Molecule `CCn1c(-c2nonc2N)nc2c(-c3cccc(NC(=O)Nc4cccc(C#N)c4)c3)ncc(OCCCN)c21.O=C(O)C(F)(F)F` gave an Inhibition of 92%.
Under `Clc1ccccc1CNc1noc(-c2sccc2Br)n1` stands 97%; under `CO/C(=C\C=C\c1cc2cc(Cl)c(Cl)cc2[nH]1)C(=O)NCCCN1CCC(c2ccccc2)CC1`, 100%; under `C=C[C@H]1CN2CC[C@H]1C[C@H]2[C@H](O)c1ccnc2ccc(OC)cc12.Cl` [QUININE HYDROCHLORIDE], 99% and 100%.
Consider `Cc1cc(O)c(CNC2CCCCC2)cc1C.Cl`, for which the Inhibition is 95%.
As to `CC(=O)N(C)/N=C/[C@H](CCc1ccccc1)NC(=O)[C@H](CC(C)C)NC(=O)c1cccc(OCCN2CCOCC2)c1`, the Inhibition was 89%.
Under `CC(C)(C)CNCC(C)(C)c1nc(-c2ccc(Cl)c(O)c2)c(-c2ccncc2)[nH]1.Cl` stands 100%; under `COc1ccc2c(=NN=Cc3ccc(OC)c4ccccc34)cc(C)[nH]c2c1`, 100%; under `COc1ccc2ncc(F)c(CCN3CC[C@@H](CNCc4cc5c(cn4)OCS5)C3)c2n1.Cl`, 98%.
The result for `Cl.O=C(NCCCCN1CCC(c2ccc3ccccc3c2O)CC1)c1ccc(-c2ccc(Cl)cc2)cc1` reads 100%; that for `CN1CCN(Cc2cccc(-c3ccc4c(Nc5cc(O)c(Cl)cc5F)ccnc4c3)c2)CC1`, 100%; that for `Clc1cccc(CNC2CCN(CC3CCCCC3)CC2)c1.O=C(O)C(F)(F)F`, 97%.
Turning to `CC(=O)OCCN1C(=O)c2ccc3c4c(ccc(c24)C1=O)C(=O)N(CCOC(C)=O)C3=O`, the Inhibition was 94%.
Under `O.O=C1C([N+](=O)[O-])=C(O)c2c(F)cccc21` stands 95%; under `CCNC(=O)N1CCc2ccc(Oc3nc(NCc4ccccc4OC)ncc3C)cc2CC1.O=C(O)C(F)(F)F`, 83%.
Under `OCCN1CCN(C(=S)NC2CCCCC2)CC1` stands 93%.
On to `COC(=O)c1cc(/C(C)=N/Nc2nc3ccccc3[nH]2)ccc1O`, for which the Inhibition is given as 100%.
The molecule `CN(C)c1cccc(-c2cnc3ccc(NCc4cccc(Cl)c4)nn23)c1` came in with an Inhibition of 99%.
Under `CC(=O)Nc1ccc(S(=O)(=O)N2CCN(c3nc(NC4CCCC4)c4ccccc4n3)CC2)cc1` stands 88%; under `Nc1cccc(CNCc2cccc(-c3cccc(-c4nc5ccccc5[nH]4)c3)c2)c1.O=C(O)C(F)(F)F`, 100%.
The result for `C=C[C@]1(C)C[C@@H](OC(=O)CSC2CN3CCC2C3)[C@@]2(C)C3C(=O)CC[C@@]3(CC[C@H]2C)[C@@H](C)[C@@H]1O.Cl` (stereo not given in full) reads 91%.
The result for `CS(=O)(=O)O.O=[N+]([O-])c1ccc(CNCCCCCCNCc2ccc([N+](=O)[O-])c3ccccc23)c2ccccc12` reads 100%; that for `O=C(c1csc(-c2cccnc2)n1)N1CCc2cc3nccc(N4CCN5CCC[C@H]5C4)c3cc21`, 97%; that for `O=C1C(=Cc2cc(Cc3ccccc3)ccc2O)SC(=S)N1Cc1ccccc1`, 98%.
In turn, `COc1ccc(Cn2ncc3c4c(N)nc(N)nc4ccc32)cc1OC` showed an Inhibition of 94%.
Under `CN(C)CCNCc1ccc(-c2cccc(-c3nc4ccccc4[nH]3)c2)cc1.O=C(O)C(F)(F)F` stands 100%; under `CC(C)(Oc1c(C2CCN(CCCCNC(=O)c3ccc(-c4ccc(C#N)cc4)cc3)CC2)ccc2c1CCCC2)C(N)=O`, 100%.
Under `CCN(CC)CCCC(C)N/C(=N\c1ccccc1Br)Nc1ccc(C#N)cc1O` (stereo not given) stands 89%.
